Experimental findings from PubChem BioAssay are described below.

The source made the active and inactive calls. Unless noted, the rule behind the calls is not given here.

Test [1] deals with XIP peptide (Xip251-270) binding. The experiment in a line: XIP fragment 251-270 binding compounds – biochemical, small-molecule microarray, fluorescence 635/667 nm, 0.1 µg/mL protein, primary screen (AID 1182). The following applies: fluorescent protein binding, 635 nm, higher = more signal, called active from +8 up or from −8 down.
Another test deals with XIP peptide (Xip251-270). The experiment in a line: compounds binding XIP fragment 251-270 – biochemical, small-molecule microarray, fluorescence 635/667 nm, 0.5 µg/mL protein, primary screen (AID 1183). The following applies: fluorescence 635 nm, higher = more signal.
A short description of test [2]: blood-stage malaria parasite viability loss – strain 3D7, DAPI fluorescence, 100 nL, primary screen (AID 1184).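 Note: parasites grown inside human red blood cells in medium with human serum.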 The note with it: P. falciparum 3D7 growth, 3 d, higher = more signal.
Test [3] deals with Homeobox protein Hox-A13 (Mus musculus) (UniProt Q62424). The experiment in a line: disruptors of Hoxa13 oligonucleotide interaction – biochemical, fluorescence polarization, labeled oligonucleotide, primary screen (AID 1185). The note with it: Hoxa13:DNA binding, 15 min, higher = more signal, called active from +8 up or from −8 down.
The nature of test [4]: blockers of DNA damage checkpoint Chk1 activation – imaging, HeLa, hydroxyurea, phospho-Chk1 antibody, percent positive cells, primary screen (AID 1186). The following applies: hydroxyurea-induced phospho-Chk1 immunofluorescence imaging, higher = more signal.
Test [5] is described as follows: blockers of DNA damage checkpoint Chk1 activation – imaging, HeLa, hydroxyurea, phospho-Chk1 nuclear intensity, primary screen (AID 1187). The following applies: hydroxyurea-induced phospho-Chk1 immunofluorescence imaging, higher = more signal.

Chain of Homeobox protein Hox-A13 (Mus musculus) (Q62424 whole entry, looked up): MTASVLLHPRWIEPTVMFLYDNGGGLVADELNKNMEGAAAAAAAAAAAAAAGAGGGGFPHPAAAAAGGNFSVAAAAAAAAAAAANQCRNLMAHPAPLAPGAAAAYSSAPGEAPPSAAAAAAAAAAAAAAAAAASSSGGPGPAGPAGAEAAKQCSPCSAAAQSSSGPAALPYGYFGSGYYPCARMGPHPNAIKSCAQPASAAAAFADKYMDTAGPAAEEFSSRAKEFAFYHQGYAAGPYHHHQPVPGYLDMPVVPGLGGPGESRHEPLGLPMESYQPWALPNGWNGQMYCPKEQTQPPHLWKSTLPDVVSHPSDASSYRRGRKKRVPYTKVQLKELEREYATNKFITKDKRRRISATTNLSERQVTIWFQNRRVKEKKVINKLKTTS

In the case of `CCOC(=O)C=Cc1cccc(OC)c1O`, the composite z-score in test [1] is 0.0682 (inactive); with XIP peptide (Xip251-270), 0.36. The z-score in test [2] is -1.24; in test [3], -0.697 (inactive); in test [4], -1.68 (inactive); in test [5] it was -1.49 (inactive).
Turning to `[N-]=[N+]=NCc1ccccc1C[C@]1(C(=O)NCCN2CCOCC2)N=C(c2ccc(OCCCO)cc2)O[C@H]1c1ccccc1CN=[N+]=[N-]`, the composite z-score in test [1] was 3.06 (inactive); in the test on XIP peptide (Xip251-270) it was 0.578. In addition, the z-score in test [2] was -2.67; in test [3], -2.59 (inactive); in test [4] it was -0.26 (inactive); in test [5] it was -0.787 (inactive).
On to `COc1ccc(C(O)C2C=CC3C(=O)N(c4ccccc4)C(=O)C3N2Nc2ccccc2)c2ccccc12` (stereo not given), for which the composite z-score in test [1] is 2.31 (inactive); in the test on XIP peptide (Xip251-270), 0.573. In addition, the z-score is -0.182 in test [2], -1.28 (inactive) in test [3], -0.0153 (inactive) in test [4] and -0.861 (inactive) in test [5].
`CN(C)CCCC[C@@H]1NC(=O)[C@@H]2C[C@H](C(=O)NCc3ccc(F)cc3)[C@H](c3cccc(OCCO)c3)N2C1=O`: the composite z-score in test [1] is 0.658 (inactive); in the test on XIP peptide (Xip251-270), 0.813. The z-score is -0.459 in test [2], -3.36 (inactive) in test [3], 0.445 (inactive) in test [4] and 0.314 (inactive) in test [5].
Turning to `O=C(NCC(O)CO)[C@@]1(Cc2ccccc2)N=C(c2ccc(OCCCO)cc2)O[C@H]1c1ccccc1` (stereo not given in full), the composite z-score in test [1] was 0.502 (inactive); in the test on XIP peptide (Xip251-270), 0.801. Moreover, the z-score is -1.22 in test [2], -4 (inactive) in test [3], -0.607 (inactive) in test [4] and -0.29 (inactive) in test [5].
With `O=C(NCC(F)(F)F)[C@@H]1c2ccccc2C(=O)N(Cc2ccccc2)[C@H]1c1ccc(CO)cc1`, the results for the composite z-score (in test [1]; in the test on XIP peptide (Xip251-270)) were 0.377 (inactive) and -0.396, respectively. Also, the z-score is -0.778 in test [2], -1.25 (inactive) in test [3], -0.571 (inactive) in test [4] and -0.801 (inactive) in test [5].
As for `O=C(NCC(O)CO)[C@]1(CCS(=O)(=O)c2ccccc2)N=C(c2ccc(OCCCO)cc2)O[C@@H]1c1ccccc1` (stereo not given in full), the composite z-score in test [1] was 1.51 (inactive); in the test on XIP peptide (Xip251-270), -0.0557. Also, the z-score was -0.434 in test [2], -7.16 (inactive) in test [3], 0.429 (inactive) in test [4] and -0.0974 (inactive) in test [5].
As to `COc1ccc([Si](C)(C)[C@@H]2[C@@H](CCO)O[C@]3(C(=O)N(Cc4ccccc4)c4ccc(N(C=O)c5ccccc5)cc43)[C@H]2C)cc1`, the values for the composite z-score (in test [1]; in the test with XIP peptide (Xip251-270)) were 0.581 (inactive) and 0.573, respectively. For the same compound, the z-score was -2.79 in test [2], -0.204 (inactive) in test [3], -1.32 (inactive) in test [4] and -0.697 (inactive) in test [5].
For the compound `[N-]=[N+]=NCc1ccccc1[C@@H]1OC(c2ccc(OCCCO)cc2)=N[C@]1(Cc1ccccc1)C(=O)O`, the composite z-score in test [1] was 0.078 (inactive); in the test on XIP peptide (Xip251-270) it was 0.859. The z-score is 0.615 in test [2], -4.89 (inactive) in test [3], 0.412 (inactive) in test [4] and 0.595 (inactive) in test [5].
Regarding `C=C(CCCC)C(=O)CC[C@H](OC(=O)c1ccccc1-c1ccccc1C(=O)O)c1ccc(CO)o1`, the figures for the composite z-score (in test [1]; in the test with XIP peptide (Xip251-270)) were 0.556 (inactive) and 0.582, respectively. Moreover, the z-score in test [2] is -0.714; in test [3], -6.05 (inactive); in test [4], -0.131 (inactive); in test [5] it was -0.23 (inactive).
As for `COC(=O)[C@@]1(Cc2ccccc2)[C@H]2c3cc(C(=O)N(C)C)n(Cc4cc(F)c(F)c(F)c4)c3C[C@H]2CN1C(=O)c1ccccc1`, the values for the composite z-score (in test [1]; in the test with XIP peptide (Xip251-270)) were -0.218 (inactive) and 0.0006, respectively. In addition, the z-score in test [2] is -1.52; in test [3], -4 (inactive); in test [4] it was -0.217 (inactive); in test [5], -0.227 (inactive).
Turning to `CN1C(=O)C2C=CC(C(O)C(c3ccccc3)c3ccccc3)N(Nc3ccccc3)C2C1=O` (stereo not given), the composite z-score in test [1] is 0.0848 (inactive); in the test with XIP peptide (Xip251-270) it was 0.68. The z-score in test [2] is 0.608; in test [3], -4.01 (inactive); in test [4], 0.535 (inactive); in test [5], -0.0171 (inactive).
On to `O=C1O[C@@H](c2ccccc2)[C@@H](c2ccccc2)N2[C@@H](c3ccc(O)cc3)[C@]3(C(=O)Nc4ccccc43)[C@@H](C(=O)NC[C@H](O)c3ccccc3)[C@H]12`, for which the composite z-score in test [1] is 0.737 (inactive); in the test with XIP peptide (Xip251-270), 0.232. Moreover, the z-score in test [2] is 1.15; in test [3], -5.08 (inactive); in test [4], -0.0877 (inactive); in test [5] it was -0.173 (inactive).
On to `CCCNC(=O)[C@@]1(C)c2ccccc2C(=O)N(Cc2cc(F)cc(C(F)(F)F)c2)[C@H]1c1ccc(CO)cc1`, for which the results for the composite z-score (in test [1]; in the test on XIP peptide (Xip251-270)) were 1.33 (inactive) and 0.718, respectively. Besides, the z-score in test [2] is -0.8; in test [3] it was -3.51 (inactive); in test [4] it was 0.309 (inactive); in test [5], 0.226 (inactive).
Consider `O=C1OCCC=C[C@H]2OC34C=CCN(CCN5CCOCC5)C(=O)[C@H]3N(CCO)C(=O)[C@@H]4C12` (stereo not given in full), for which the composite z-score in test [1] was 0.134 (inactive); in the test on XIP peptide (Xip251-270) it was 0.0053. The z-score in test [2] is 0.0863; in test [3] it was -5.81 (inactive); in test [4] it was -0.492 (inactive); in test [5] it was -0.757 (inactive).
